Data on 40 sequences can be found in the supplement of paper PMC6555819.

The test system of this assay is VDR:RXRa (NR concentration 270 nM, RXRa partner concentration 90 nM). In words: PBM binding z-score (relative to random genomic background probes); higher = stronger binding; sequences stand for … in GC…GCGATTGACAGCGTAGAATGAAGG
The procedure: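 Protein-binding microarray (Agilent 4x180K custom design, double-stranded 60-nt probes: 5' GC cap, 34-nt variable region, 24-nt constant primer region; full probe sequence given). Purified or IVT nuclear receptor:RXRα heterodimers (3:1 NR:RXRα, mostly 270:90 nM) or homodimers were incubated for 1 h in PBS with 2% milk and no ligand, then detected with Alexa488 antibodies. Fluorescence from o1-orientation probes (~5 replicates averaged) was converted to z-scores against 500 random hg19 background probes. Variable regions are seed direct-repeat (DR0–DR5) sites, all their single-nucleotide variants and half-site ablations.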
Regarding TAGCCTAAGTCATGCGGGCCAGTATAGTGTCGGC, the PBM binding z-score was -0.392. Under CGTCCGAGGTCATAGGAGGTCAGTGAAGACAGAT stands 7.1; under TCTAGTCGGTCAAAGGTCACACACTCGAAATGCG, 5.65; under GCTGCTAGGTCAACTGATGGTCAACTAAAGCTCG, 2.07. Under CGAACTAGGTCGTCCAGGACAGTGAATACATTGA stands 1.65; under CGAACGAGGTCAAAGGACAGTGAAAGGCGACGTA, 5.02; under CCTTACGGGTCACTCCAGGTTATATCATCGGAGT, 4.52. The result for CAAACTAGGTCACAAAAGGTCAAAGTCGAATGAC reads 6.51; that for CGCACTAGGTCATCCAGGACAGTGAATACATTGA, 4.38.

As to TTACCAAGGTGAACGGTCGTTGATGCACGCCTTG, the PBM binding z-score worked out at 0.0102. The sequence TCTTGTAGATCAACAGGAGGTTAATAAAGATCGA gave a PBM binding z-score of 0.648. For the sequence TATTCAGGGTCAAAGGCCAGAGTACGAATGTCGA, the PBM binding z-score came out at 5.12. The result for CGTCCAAGGTCATAGGAGGTCAATGAAGACAGAT reads 7.01; that for CCGACTGGGGCAAGGTCACCATAACGCACAGCCA, 3.26; that for CCGAGTAGGTTACTAGGGGGCATTCAGTGCGAAT, 5.13. Under AGTCAAAGTGCATCTAGGTAACGTAAGATATGCT stands 0.567; under AGAATGAGGTCACCAAAGATCAGGGAAACGCTTG, 5.55. ACTTACGGGTCTACGAGGTTATAGCACGCGTATA returned a PBM binding z-score of 2.83. Under AATACAGGGTAACTAGGCCAGAGTAGGTACGAAT stands 0.199; under CACACTAGGTCACAGAGGTCAAAGTCCGTGCGTA, 8.14. Under ATATGTAGGTTACCTGGGGTCATTCAGACTAGGC stands 6.78. The result for CGTCCAAGGTCATATGAGGTCAGTGAAGACAGAT reads 7.19; that for CGTCAAAGATCAAGGTAACGTAACAGAAAGCAGC, -0.129. In turn, CCGAGGAGGTTACGAGGGGGCATTCAGTGCGAAT showed a PBM binding z-score of 6.29. The sequence CCTAGTTGGTCAAGGTCACATACGCTATAGGTAC displayed a PBM binding z-score of 4.04. The result for TGTCAACGTTCAAAGGTAACGTAAGTATCCACAC reads 0.617. The result for CCTTACGGGTCACGAGGTTGTAGCACGACGAGCG reads 5.26; that for ATCAAAAGGTCGAGGTGAGTATAGAGAAAGGGAA, 3.29; that for CAAACTAGGTCACCGAAAGGTCAAAGTCCGCATG, 6.46. On to TCTTGTAGATCAATAGAAGTTAAGAAAGTGCGCT, for which the PBM binding z-score worked out at 0.744.

ATATGTAGTTTATCGGGTCATTCAGTTTGCGCAT showed a PBM binding z-score of 5.19. The result for AGAATGAGGTTAAGTTCAGGGAAACAGAATACAT reads 3.33; that for AGAATGAGGTTACCAAAGGTCAGGGAAACGCTTG, 5.67. Under ACTTACGGCTCAACGAGGTTATAGCACGCGTATA stands 1.53. The result for CGAACAAGGTCATTGACAGGACAGTGAATAGTAA reads 4.88; that for ACGCGGAGGACAAAGGTCAGAGCTACGCCAGTGA, 3.14. Take TCTCGGAGGACACAAAGGTCAGAGCTTTCCAGAG: the PBM binding z-score came to 3.68. Consider CGAACTAGGTCGCCAGGACAGTGAAGAGGTTGGA, for which the PBM binding z-score was -0.0336. For ACTAGTTGGTCAGCTGAGGTCACACCCAATTCGG, the PBM binding z-score came to 4.19. Under TAGCCTAGTTCATGCGGGCCAGTATAGTGTCGGC stands 1.14.
